Experimental data published in PubChem BioAssay (EPA / NIEHS).
Active and inactive are the calls of the source. Rule for the calls: active = hit-call score of the fitted dose curve at least 0.9, where 1 is the maximum; inactive = score below 0.9.

test: APR_HepG2_MitoMass_72hr: Apredica 72-hour HepG2 Assay for Mitochondrial Mass (AID 2282924); settings: high-content imaging, actives raise or lower the signal;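 note: MitoTracker Red CMXRos stain intensity per cell imaged as mitochondrial mass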
Procedure: APR_HepG2_72hr is a cell-based, multiplexed-readout assay that uses HepG2, a human liver cell line, with measurements taken at 72 hours after chemical dosing in a 384-well plate.APR_HepG2_MitoMass_72hr is one of 10 assay component(s) measured or calculated from the APR_HepG2_72hr assay. It is designed to make measurements of cell phenotype, a form of morphology reporter, as detected with fluorescence intensity signals by HCS Fluorescent Imaging technology.Data from the assay component APR_HepG2_MitoMass_72hr was analyzed into 1 assay endpoint. This assay endpoint, APR_HepG2_MitoMass_72hr, was analyzed with bidirectional fitting relative to DMSO as the negative control and baseline of activity. Using a type of morphology reporter, gain or loss-of-signal activity can be used to understand changes in the signaling. Furthermore, this assay endpoint can be referred to as a primary readout, because this assay has produced multiple assay endpoints where this one serves a signaling function. To generalize the intended target to other relatable targets, this assay endpoint is annotated to the cell morphology intended target family, where the subfamily is organelle conformation.
Cells were treated with dimethyl sulfoxide (DMSO) as a solvent control at a final concentration of 0.5% v/v or with compounds in DMSO with a resulting final DMSO concentration of 0.5% v/v. Compound treatment was done at concentrations of 0.39, 0.78, 1.56, 3.12, 6.24, 12.5, 25, 50, 100, and 200 uM in duplicate on each plate. Cells were treated with compounds for 1, 24, or 72 hr. Carbonyl […] m-chloro-phenylhydrazone (CCCP) and taxol were used as positive controls for mitochondrial function and cytoskeletal stability, respectively; DMSO served as the negative control for this experiment. Cells were fixed by the direct addition of 50 uL formaldehyde in Hank's Balanced Salt Solution (HBSS) to a final concentration of 3.7%. After incubation in the fixation medium for 30 min at room temperature (293-298 K), cells were rinsed twice with HBSS and treated with cell permeabilization buffer (16 uL of 0.5% Triton X-100) for 10 min at room temperature (293-298 K) before labeling. For mitochondrial membrane potential and mitochondrial measurements, pre-fixed cells were incubated with 50 uL of MitoTracker Red CMXRos (Invitrogen) at a concentration of 250 nM for 30 min before fixation. In the remaining cases, post-fixed cells were labeled by incubation with a multiplexed mixture of primary antibodies in HBSS for 60 min at room temperature (293-298 K) to detect immunoreactivity of c-Jun (1:500), phospho-histone H3 (1:100), phospho-histone H2A.x (1:200), p53 (1:400), alpha-tubulin (1:200) and Hoechst 33342 (2 ug/mL). Cells were labeled for multiplexed imaging on two separate plates: a) Hoechst 33342, MitoTracker Red, phospho-histone H3, and alpha-tubulin, and b) Hoechst 33342, phospho-histone H2A.x, and c-Jun. A final rinse with HBSS (50 uL) was performed before analysis. The primary and secondary antibodies for the proteins were phospho-histone H3 (rabbit anti-phospho-histone H3 and FITC-donkey anti-rabbit IgG), phospho-histone H2A.x (mouse anti-phospho-histone H2A.x and FITC-donkey anti-mouse IgG), c-Jun (rabbit anti-phospho-c-Jun and Cy3-donkey anti-rabbit IgG), p53 (sheep anti-p53 and Cy5-donkey anti-sheep IgG), alpha-tubulin (mouse anti-alpha-tubulin and Cy5-donkey anti-mouse IgG). These antibodies are available as the CellCiphr HepG2 assay kit (Millipore).Digital images of each well were captured using a Cellomics ArrayScan VTI (Thermo Scientific Cellomics) (0.8 NA objective, 0.63x optical coupler, and XF-93 filter set) at 20x magnification. The images were acquired using the autofocus feature of the ArrayScan instrument, which entails the following steps. First, the camera focuses on channel 1 (Hoechst 33342), where nuclei are identified. Second, a Z offset of 1 um is used for capturing mitochondria (MitoTracker Red). […]

Row | SMILES | outcome | AC50
1 | Nc1nc(N)c2nc(CNc3ccc(C(=O)N[C@@H](CCC(=O)O)C(=O)O)cc3)cnc2n1 | inactive | –
2 | COc1cc(-c2nc(NC(=O)c3cc4cc(C)cc(C)c4n3CC(=O)O)sc2CCC2CCCCC2)c(OC)cc1Cl | – | 78.6 µM (active)
3 | COCCOCCOC | inactive | –
4 | COc1cc(C=O)ccc1O | inactive | –
5 | CC(CO)OC(C)CO (stereo not given) (tested in a mixture with another compound) | inactive | –
6 | C=CCOC(=O)c1ccccc1C(=O)OCC=C | inactive | –
7 | CCCCCCC(=O)OCC | inactive | –
8 | CCCCCC(=O)O | inactive | –
9 | CC(=O)C(C)=CC1C(C)=CCCC1(C)C (stereo not given) | inactive | –
10 | CN[C@H]1CC[C@@H](c2ccc(Cl)c(Cl)c2)c2ccc(S(N)(=O)=O)cc21 | inactive | –
11 | CCCCCCCCCCCCCCCCCC(=O)O | inactive | –
12 | O=C(O)Cc1ccccc1Nc1c(Cl)cccc1Cl | inactive | –
13 | CC(C)c1ccc(C(=O)N=C(N)N)cc1S(C)(=O)=O | inactive | –
14 | NS(=O)(=O)c1cc2c(cc1Cl)NCNS2(=O)=O | inactive | –
15 | NCC1(Cc2noc(=O)[nH]2)CCCCC1 | inactive | –
16 | COc1ccc(S(=O)(=O)N2C(=O)[C@@](c3ccccc3OC)(N3C[C@H](O)C[C@H]3C(=O)N(C)C)c3cc(Cl)ccc32)c(OC)c1 | – | 65.7 µM (active)
17 | O=C(OCCCCCOC(=O)c1ccccc1)c1ccccc1 | inactive | –
18 | Cc1cc(=O)[nH]c(=S)[nH]1 | inactive | –
19 | COc1cccc2c1C(=O)c1c(O)c3c(c(O)c1C2=O)C[C@@](O)(C(=O)CO)C[C@@H]3O[C@H]1C[C@H](N)[C@H](O)[C@H](C)O1 | – | 36.6 µM (active)
20 | CNC(=O)[C@H]1O[C@@H](n2cnc3c(NCc4cc(Cl)ccc4OCc4cc(C)no4)ncnc32)[C@H](O)[C@@H]1N | inactive | –

Row | SMILES | outcome | AC50
21 | CC1=C(/C=C/C(C)=C/C=C/C(C)=C/CO)C(C)(C)CCC1 | – | 112 µM (active)
22 | Nc1ccc(S(=O)(=O)c2ccc(N)cc2)cc1 | inactive | –
23 | Cc1ccc(C)c(O)c1C | – | 9.74 µM (active)
24 | COc1cc(/C=C/C(=O)CC(=O)/C=C/c2ccc(O)c(OC)c2)ccc1O | – | 22.2 µM (active)
25 | c1cc(-c2ccncc2)ccn1 | inactive | –
26 | CC(=O)OCCOCCOCCOC(C)=O | inactive | –
27 | CC1(C)CC(N=C=O)CC(C)(CN=C=O)C1 (stereo not given) | inactive | –
28 | CCCCCCCCCCO | inactive | –
29 | FC(F)(F)C(F)(F)C(F)(F)C(F)(F)C(F)(F)C(F)(F)CCI | inactive | –
30 | O=C(O)CCCCC(=O)O | inactive | –
31 | CCCCN(CCCC)CCCC | inactive | –
32 | Clc1cc(Cl)c(Cl)cc1Cl | inactive | –
33 | CCCCCCCC=O | inactive | –
34 | C[C@]12C=CC(=O)C=C1CC[C@@H]1[C@@H]2C(=O)C[C@@]2(C)[C@H]1CC[C@]2(O)C(=O)CO | inactive | –
35 | NC(=O)Cn1c(=O)cc(CCN2CCN(c3nccc4sccc34)CC2)c2ccc(F)cc21 | inactive | –
36 | Cc1ccc2ncccc2c1 | inactive | –
37 | CCOC(=O)CCC(=O)OCC | inactive | –
38 | COCCOC[C@H](CC1(C(=O)NC2CCC(C(=O)O)CC2)CCCC1)C(=O)Oc1ccc2c(c1)CCC2 (stereo not given in full) | inactive | –
39 | Cc1cccc([N+](=O)[O-])c1C | inactive | –
40 | CCCCCCCCCCC | inactive | –
